{"source": "ChEMBL document CHEMBL1201862", "about": "“PubChem BioAssay data set” (2004)", "note": "Out of some 57,000 sequences screened, about 4,000 (7%) were called active. Rule as the data show it: active = GI50 up to about 1.1 µM and inactive = higher. Not all results are given here. Results with a measured potency or affinity are listed apart.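 How tested: cells in 96-well plates exposed to compound for 48 hours at five concentrations. GI50 = concentration required for 50% inhibition of growth.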"}
{"test_system": "M14", "test": "NCI tumour cell line growth inhibition, 48 h", "units": {"GI50": "µM"}}
{"substance": "mu-(1,7-nanodiamine-N,N')bis-(cis-aminedichloroplatimum (II)), CHEMBL2146215", "GI50": 7.78}
{"substance": "cis-Bis[[(trimethylsilyl)methyl]amino]tetrachloroplatinum(IV), CHEMBL2146191", "GI50": 3.5}
{"substance": "[Bis(aminomethyl)dimethylsilane]dichloroplatinum (II), CHEMBL2146201", "GI50": 22.9}
{"substance": "[Bis(aminomethyl)diethylsilane]tetrachloroplatinum(IV), CHEMBL2146203", "GI50": 1.38}
{"substance": "[Bis(aminomethyl)tetramethylenesilane]dichloropaltinum(II), CHEMBL2146205", "GI50": 13.5}
{"substance": "[Bis(aminomethyl)ethylmethylsilane]tetrachloroplatinum(IV), CHEMBL2146192", "GI50": 2.68}
{"substance": "[Bis(aminomethyl)tetramethylenesilane]tetrachloropaltinum(IV), CHEMBL2146189", "GI50": 6.11}
{"substance": "CISPLATIN, CHEMBL11359", "GI50": 1.95}
{"substance": "[Bis(aminomethyl)dimethylsilane]tetrachloroplatinum(IV), CHEMBL2146190", "GI50": 7.45}
{"substance": "[Bis(aminomethyl)pentamethylenesilane]tetrachloropaltinum(IV), CHEMBL2146204", "GI50": 2.13}
{"substance": "[Bis(aminomethyl)pentamethylenesilane]dichloropaltinum(II), CHEMBL2146202", "GI50": 1.92}
